Results published in PubChem BioAssay (NCATS).
Inconclusive results are not listed. Calls of active or inactive are those of the source. Unless noted, calls follow the shape of the dose curve; as a rule, active = well fitted curve in either direction with a large enough effect (not every such curve was filed as active); inconclusive = small, poorly fitted or top-dose-only effect, or another doubt; inactive = flat fitted curve, though single readings scatter.

Key:
[1] = biological target: Lysosomal acid glucosylceramidase (Homo sapiens) (UniProt P04062); assay: Glucocerebrosidase-p2 (AID 348; in the data active = potency below about 10 µM; also: potency is read from the fitted curve at half-maximal effect); details: purified GBA, blue fluorogenic substrate, 40 min
Sequence of Lysosomal acid glucosylceramidase (Homo sapiens) (P04062 whole entry, looked up): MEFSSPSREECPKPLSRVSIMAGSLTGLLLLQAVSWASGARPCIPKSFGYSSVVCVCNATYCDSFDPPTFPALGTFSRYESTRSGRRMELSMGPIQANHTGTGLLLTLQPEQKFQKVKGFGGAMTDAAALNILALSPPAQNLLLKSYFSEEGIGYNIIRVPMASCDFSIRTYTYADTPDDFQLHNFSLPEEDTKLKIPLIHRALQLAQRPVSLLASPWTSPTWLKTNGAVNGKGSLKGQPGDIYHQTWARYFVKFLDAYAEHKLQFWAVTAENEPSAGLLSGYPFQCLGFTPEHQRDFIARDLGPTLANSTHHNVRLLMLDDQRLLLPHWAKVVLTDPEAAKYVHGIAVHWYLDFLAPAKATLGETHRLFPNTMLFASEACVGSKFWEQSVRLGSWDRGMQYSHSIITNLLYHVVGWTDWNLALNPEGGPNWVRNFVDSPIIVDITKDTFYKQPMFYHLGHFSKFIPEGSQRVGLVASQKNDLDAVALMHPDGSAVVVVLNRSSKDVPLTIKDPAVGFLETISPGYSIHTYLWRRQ
Summary of the method: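 Normal human glucocerebrosidase (0.2 nM) with blue fluorogenic substrate (80 uM final) in citrate/phosphate pH 5.9 with 10mM sodium taurocholate, 0.01% tween-20; 40 min RT, NaOH/glycine stop; fluorescence Ex 365/Em 440; AC50 from a titration from 0.6 nM upwards.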

[2] = AP1 Signaling Pathway (AID 357); details: ME-180 (cervical carcinoma) AP-1-bla reporter, EGF-induced, beta-lactamase ratio, 5 h; at 7.69 µM (top of the series) unless noted;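 also: ME-180 reporter cells stimulated with EGF at its EC50 level; % is scaled to controls: 0 for no effect and ±100 for the full control effect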
Summary of the method: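 Titration-series screen for positive or negative modulators of EC50 EGF-induced signaling in ME-180 cells carrying an AP-1-driven beta-lactamase reporter. After 5 hours at 37 degrees Celsius, CCF4 460nm/530nm emission ratio gave %Activity; AC50 values derived.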

[3] = NFAT Signaling Pathway (AID 444); details: Jurkat NFAT-bla M1, carbachol, beta-lactamase ratio, 5 h; at 7.69 µM (top of the series) unless noted;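 also: carbachol stimulus at about its EC50 of 1 µM final; % is scaled to controls: 0 for no effect and ±100 for the full control effect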
Summary of the method: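 Jurkat cells carrying an NFAT-driven β-lactamase reporter and co-transfected muscarinic M1 receptor were treated with compound plus carbachol (1 uM final, an EC50 level) for 5 h at 37 °C. CCF4 loading followed for 1 h at RT; 460/530 nm ratio gave %activity.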

[4] = biological target: Glucocorticoid receptor (Homo sapiens) (UniProt P04150); assay: GR-GFP Redistribution (AID 450;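 active = compounds whose dose series gives a full or clear partial fitted curve of increased nuclear translocation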; also: potency is read from the fitted curve at half-maximal effect); details: U2OS GR-GFP nuclear translocation, laser cytometry, 2 h
Sequence of Glucocorticoid receptor (Homo sapiens) (P04150 whole entry, looked up, the tested form may be a part): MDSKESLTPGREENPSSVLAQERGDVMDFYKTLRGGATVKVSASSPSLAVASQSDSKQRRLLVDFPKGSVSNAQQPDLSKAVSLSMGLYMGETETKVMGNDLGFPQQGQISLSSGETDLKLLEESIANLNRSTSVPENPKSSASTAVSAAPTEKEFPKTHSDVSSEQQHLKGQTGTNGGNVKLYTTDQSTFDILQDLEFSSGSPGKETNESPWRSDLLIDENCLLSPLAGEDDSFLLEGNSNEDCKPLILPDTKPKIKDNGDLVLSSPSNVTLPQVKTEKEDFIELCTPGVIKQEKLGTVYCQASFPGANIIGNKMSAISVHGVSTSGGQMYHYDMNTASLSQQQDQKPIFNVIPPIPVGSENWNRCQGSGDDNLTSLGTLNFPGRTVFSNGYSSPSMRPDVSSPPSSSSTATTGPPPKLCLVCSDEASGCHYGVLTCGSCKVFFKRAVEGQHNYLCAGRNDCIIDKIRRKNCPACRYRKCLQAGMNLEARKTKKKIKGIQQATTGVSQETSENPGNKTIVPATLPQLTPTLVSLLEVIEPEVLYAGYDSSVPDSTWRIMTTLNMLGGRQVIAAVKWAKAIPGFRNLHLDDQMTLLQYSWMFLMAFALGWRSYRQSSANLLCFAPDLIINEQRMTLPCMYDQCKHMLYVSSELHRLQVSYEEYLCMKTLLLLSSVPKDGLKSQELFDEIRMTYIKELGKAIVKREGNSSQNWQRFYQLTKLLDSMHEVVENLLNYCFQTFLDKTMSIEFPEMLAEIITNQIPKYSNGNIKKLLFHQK

[5] = biological target: Glucocorticoid receptor (Homo sapiens) (UniProt P04150); assay: GR-EFC Redistribution (AID 451; calls by dose curve; also: potency is read from the fitted curve at half-maximal effect); details: CHO-K1 GR-EFC translocation, beta-gal luminescence, 2 h
Summary of the method: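 CHO-K1 cells stably expressing nuclear-localized β-gal enzyme acceptor and GR fused C-terminally to the enzyme donor fragment; ligand-driven nuclear translocation restores β-gal by complementation. Compounds titrated up to 46 uM final, 2 h at 37 °C; luminescence read.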

[6] = biological target: Mitogen-activated protein kinase 10 (Mus musculus) (UniProt Q61831); assay: JNK3 AlphaScreen Assay (AID 530); details: JNK3 lysate, c-Jun phosphorylation; series mostly up to 11.4 µM;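 also: kinase came from lysate of stimulated human HepG2 cells; signal reports phosphorylation of biotinylated GST-cJun 1-79 at Ser73 with 10 µM ATP; % is scaled to controls: 0 for no effect and ±100 for the full control effect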
Summary of the method: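 Phosphorylation of biotinylated GST-cJun(1-79) at Ser73 is measured by AlphaScreen proximity luminescence. Enzyme is JNK3 in HepG2 lysates activated with interleukin-1beta and tumor necrosis factor alpha; ATP is 10 uM final.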

[7] = biological target: 3',5'-cyclic-AMP phosphodiesterase 4B (Homo sapiens) (UniProt Q07343); assay: qHTS Assay for Inhibitors of PDE-IV (AID 607; active = well fitted activation curve with a large enough effect in the main read-out, with a control signal flat, not every such curve was filed as active; also: % of control where 0% means no effect); details: HEK293 ACTOne CNG channel cells, membrane potential fluorescence; series mostly up to 22.9 µM
Sequence of 3',5'-cyclic-AMP phosphodiesterase 4B (Homo sapiens) (Q07343 whole entry, looked up): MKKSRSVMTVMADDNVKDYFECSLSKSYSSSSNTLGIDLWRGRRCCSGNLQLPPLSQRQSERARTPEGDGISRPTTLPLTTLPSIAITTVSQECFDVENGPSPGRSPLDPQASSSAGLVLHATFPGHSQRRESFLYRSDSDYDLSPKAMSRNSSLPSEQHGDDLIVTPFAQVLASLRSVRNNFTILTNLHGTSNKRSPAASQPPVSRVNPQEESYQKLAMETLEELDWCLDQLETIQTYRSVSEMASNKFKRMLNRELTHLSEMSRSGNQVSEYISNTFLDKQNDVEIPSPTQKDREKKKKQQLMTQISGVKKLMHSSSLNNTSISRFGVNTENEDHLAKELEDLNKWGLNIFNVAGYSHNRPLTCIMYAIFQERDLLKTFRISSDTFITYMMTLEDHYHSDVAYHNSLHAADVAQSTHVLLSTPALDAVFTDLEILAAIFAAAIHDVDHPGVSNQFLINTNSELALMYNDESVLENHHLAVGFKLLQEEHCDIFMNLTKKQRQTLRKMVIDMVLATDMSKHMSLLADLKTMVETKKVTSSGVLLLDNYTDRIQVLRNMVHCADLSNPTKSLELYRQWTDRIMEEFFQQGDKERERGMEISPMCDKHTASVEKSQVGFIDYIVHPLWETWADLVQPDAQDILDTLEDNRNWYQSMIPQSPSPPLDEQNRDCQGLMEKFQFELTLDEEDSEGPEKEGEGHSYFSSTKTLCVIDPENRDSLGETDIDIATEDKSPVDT
Summary of the method: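 HEK293 ACTOne cells with CNG channel (1000/well), endogenous PDE4; membrane potential dye, compounds up to 22.9 uM final. Fluorescence Ex 535/Em 590; RO 20-1724 (100 uM final) as reference.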

[8] = biological target: Cytochrome P450 2C9 (Homo sapiens) (UniProt P11712); assay: qHTS Assay for Inhibitors and Substrates of Cytochrome P450 2C9 (AID 883; active = well fitted inhibition curve with a large enough effect; also: % is scaled to controls: 0 for no effect and ±100 for the full control effect; nearly all actives have a fitted effect of over 60% in size); details: recombinant CYP2C9, luciferin-H luminescence, 60 min; series mostly up to 11.4 µM
Sequence of Cytochrome P450 2C9 (Homo sapiens) (P11712 whole entry, looked up): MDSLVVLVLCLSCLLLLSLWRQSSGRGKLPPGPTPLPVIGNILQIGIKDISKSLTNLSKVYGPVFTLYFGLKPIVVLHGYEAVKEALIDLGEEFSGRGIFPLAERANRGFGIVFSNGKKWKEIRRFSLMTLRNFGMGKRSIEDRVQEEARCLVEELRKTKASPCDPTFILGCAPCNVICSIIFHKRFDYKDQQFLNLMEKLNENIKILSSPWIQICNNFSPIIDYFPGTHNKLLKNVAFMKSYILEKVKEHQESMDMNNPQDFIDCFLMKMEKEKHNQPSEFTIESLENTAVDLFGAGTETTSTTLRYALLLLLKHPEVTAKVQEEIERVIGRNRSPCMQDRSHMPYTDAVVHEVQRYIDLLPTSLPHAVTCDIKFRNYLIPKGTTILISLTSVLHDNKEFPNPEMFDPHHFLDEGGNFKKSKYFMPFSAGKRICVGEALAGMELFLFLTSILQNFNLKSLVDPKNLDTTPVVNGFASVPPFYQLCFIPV
Summary of the method: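 Human CYP2C9 (10nM) hydroxylated Luciferin-H (100uM, at its KM) to luciferin in 25mM KPO4. Compound was preincubated 10 min at 37C, then NADPH regeneration started a 60 min reaction at 37C. Luminescence was read after detection reagent, normalized to 57uM sulphaphenazole.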

[9] = biological target: Cytochrome P450 3A4 (Homo sapiens) (UniProt P08684); assay: qHTS Assay for Inhibitors and Substrates of Cytochrome P450 3A4 (AID 884; active = well fitted inhibition curve with a large enough effect; also: % is scaled to controls: 0 for no effect and ±100 for the full control effect; nearly all actives have a fitted effect of over 50% in size); details: recombinant CYP3A4, Luciferin-PPXE luminescence; series mostly up to 57.1 µM
Sequence of Cytochrome P450 3A4 (Homo sapiens) (P08684 whole entry, looked up): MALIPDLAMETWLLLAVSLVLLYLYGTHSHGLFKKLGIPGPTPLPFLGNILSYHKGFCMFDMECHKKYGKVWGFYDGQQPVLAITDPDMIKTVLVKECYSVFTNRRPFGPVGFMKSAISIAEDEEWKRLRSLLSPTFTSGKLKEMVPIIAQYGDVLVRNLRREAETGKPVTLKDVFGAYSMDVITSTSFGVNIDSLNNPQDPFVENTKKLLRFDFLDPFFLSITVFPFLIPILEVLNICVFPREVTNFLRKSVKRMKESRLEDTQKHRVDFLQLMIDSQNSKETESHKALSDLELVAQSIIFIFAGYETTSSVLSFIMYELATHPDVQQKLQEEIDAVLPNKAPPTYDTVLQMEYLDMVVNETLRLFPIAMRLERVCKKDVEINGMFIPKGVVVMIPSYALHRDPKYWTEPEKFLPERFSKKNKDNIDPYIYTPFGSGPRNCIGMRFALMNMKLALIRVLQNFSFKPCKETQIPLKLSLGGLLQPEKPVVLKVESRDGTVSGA
Summary of the method: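 Luminescent readout of luciferin produced by CYP3A4 (20 nM) dealkylation of Luciferin-PPXE, 25 uM (its KM). NADPH-driven reaction ran 60 min at RT after 10 min compound preincubation; data scaled to 57 uM ketoconazole as 100% inhibition.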

[10] = biological target: Cytochrome P450 2D6 (Homo sapiens) (UniProt P10635); assay: qHTS Assay for Inhibitors and Substrates of Cytochrome P450 2D6 (AID 891; active = well fitted inhibition curve with a large enough effect;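 also: luciferin methyl ether substrate demethylated by CYP2D6 with NADPH regeneration; % is scaled to controls: 0 for no effect and ±100 for the full control effect; nearly all actives have a fitted effect of over 60% in size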); details: recombinant CYP2D6, luciferin-ME EGE luminescence; series mostly up to 11.4 µM
Sequence of Cytochrome P450 2D6 (Homo sapiens) (P10635 whole entry, looked up): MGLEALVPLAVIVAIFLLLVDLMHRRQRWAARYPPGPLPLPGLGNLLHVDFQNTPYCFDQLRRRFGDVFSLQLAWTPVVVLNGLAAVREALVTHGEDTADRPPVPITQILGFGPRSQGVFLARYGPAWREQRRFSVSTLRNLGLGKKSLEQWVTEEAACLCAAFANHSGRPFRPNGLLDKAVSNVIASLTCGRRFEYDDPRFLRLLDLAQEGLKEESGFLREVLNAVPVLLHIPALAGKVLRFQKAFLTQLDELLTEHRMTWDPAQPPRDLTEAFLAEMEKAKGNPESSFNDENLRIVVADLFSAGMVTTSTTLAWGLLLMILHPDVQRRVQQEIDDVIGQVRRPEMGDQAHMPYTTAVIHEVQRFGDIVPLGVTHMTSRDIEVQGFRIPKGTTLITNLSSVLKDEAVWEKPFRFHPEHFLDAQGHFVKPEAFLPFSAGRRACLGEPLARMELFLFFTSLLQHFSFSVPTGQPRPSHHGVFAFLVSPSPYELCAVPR
Summary of the method: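 Luminescent read-out of luciferin formed by 5 nM human CYP2D6 demethylating 30 uM Luciferin-ME EGE (Km level) over 60 min at room temperature after NADPH regeneration addition. Data normalized to full inhibition by 1.43 uM quinidine.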

[11] = biological target: Cytochrome P450 2C19 (Homo sapiens) (UniProt P33261); assay: qHTS Assay for Inhibitors and Substrates of Cytochrome P450 2C19 (AID 899; active = well fitted inhibition curve with a large enough effect; also: % is scaled to controls: 0 for no effect and ±100 for the full control effect; nearly all actives have a fitted effect of over 60% in size); details: recombinant CYP2C19, luciferin-H EGE luminescence; series mostly up to 11.4 µM
Sequence of Cytochrome P450 2C19 (Homo sapiens) (P33261 whole entry, looked up): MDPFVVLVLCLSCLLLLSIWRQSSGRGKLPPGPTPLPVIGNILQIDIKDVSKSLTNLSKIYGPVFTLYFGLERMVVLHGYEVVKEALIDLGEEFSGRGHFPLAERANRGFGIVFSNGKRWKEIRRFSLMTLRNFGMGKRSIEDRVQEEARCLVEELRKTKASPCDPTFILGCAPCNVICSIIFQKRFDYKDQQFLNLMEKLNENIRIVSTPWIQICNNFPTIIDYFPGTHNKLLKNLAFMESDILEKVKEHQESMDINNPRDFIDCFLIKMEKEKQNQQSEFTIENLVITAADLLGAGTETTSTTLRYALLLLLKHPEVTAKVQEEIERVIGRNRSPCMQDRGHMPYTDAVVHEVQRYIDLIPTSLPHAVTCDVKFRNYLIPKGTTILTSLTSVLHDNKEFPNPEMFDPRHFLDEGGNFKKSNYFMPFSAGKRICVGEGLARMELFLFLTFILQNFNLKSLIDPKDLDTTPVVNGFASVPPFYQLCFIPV
Summary of the method: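 Human CYP2C19 (5nM) with Luciferin-H EGE at 10uM (its KM) in 50mM KPO4 was preincubated with compound for 10 min at 37C. NADPH regeneration started a 60 min 37C reaction. Luciferin was read by luminescence, normalized to 57uM ketoconazole.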

O=C(O)CSCC(=O)c1ccccc1
inactive: Potency [1] > 11.4 µM | activity change, negative = inhibition [2] 3.6% | activity change, negative = inhibition [3] 11.1% | Potency [4] > 46 µM | Potency [5] > 9.22 µM | Potency [6] | Potency [7] | Potency [8] | activity change, negative = inhibition [9] -4.13% [at 11.4 µM] | Potency [10] | Potency [11]

O=C(O)c1oc(C(=O)O)c(C(=O)O)c1C(=O)O
inactive: Potency [1] > 11.4 µM | activity change, negative = inhibition [2] 10.9% | activity change, negative = inhibition [3] 7.7% | Potency [4] > 46 µM | Potency [5] > 9.22 µM | Potency [6] | Potency [7]

CCN(CC)COC(=S)S
inactive: Potency [1] > 11.4 µM | activity change, negative = inhibition [2] 7.48% | activity change, negative = inhibition [3] -12.2% | Potency [4] > 46 µM | Potency [5] > 9.22 µM | Potency [6] | Potency [7]
